D2 PAM-1: potentiates the human D2 dopamine receptor allosterically | P14416 | DiscoveRx D2 beta-arrestin cells, luminescence, 90 min; 100% = 57 uM dopamine signal | potentiation, % (test concentration not listed) | hit rate 0.23% among 360,000; in the data active = potentiation above about 50%; inconclusive = mostly about 30% to 49%
Target sequence (P14416 whole entry, looked up): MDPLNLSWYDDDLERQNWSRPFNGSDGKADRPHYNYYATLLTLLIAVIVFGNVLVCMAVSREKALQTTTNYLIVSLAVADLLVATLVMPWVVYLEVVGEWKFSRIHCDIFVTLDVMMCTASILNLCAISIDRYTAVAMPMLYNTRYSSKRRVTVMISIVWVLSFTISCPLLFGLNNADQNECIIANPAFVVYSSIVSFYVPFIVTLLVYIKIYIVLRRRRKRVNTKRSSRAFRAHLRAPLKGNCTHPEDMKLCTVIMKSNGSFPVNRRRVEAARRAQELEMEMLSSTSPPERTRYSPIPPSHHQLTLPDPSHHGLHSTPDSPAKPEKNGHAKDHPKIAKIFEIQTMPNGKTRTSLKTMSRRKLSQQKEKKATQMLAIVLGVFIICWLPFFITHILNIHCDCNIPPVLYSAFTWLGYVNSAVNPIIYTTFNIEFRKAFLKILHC
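D2 cells co-treated with compound plus 50 nM dopamine (EC20) for 90 min at 37 deg C to detect potentiation. Beta-arrestin recruitment was read as enzyme-fragment luminescence after 1 h at ambient temperature. Full response was set by 57 uM dopamine.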
D2 ag-1: activates the human D2 dopamine receptor; P14416; HEK293 T-REx D2 cells, calcium flux agonist mode; activation, % at 2 µM; hit rate 0.53% among 340,000;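 active = activation over 3 SD above normal in the single-dose calcium agonist read, cut at about 30% in these data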
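Tetracycline-induced HEK293 T-REx cells with force-coupled D2 receptor, plated overnight at 30 C, loaded with no-wash calcium dye. After a 10 s baseline, compound was pin-added and calcium flux read kinetically for 180 s; calcium rises flagged agonists.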
D2 ag-2: activates the human D2 dopamine receptor | activation, % (no concentration beside the values) | DiscoveRx PathHunter D2 beta-arrestin, luminescence, 90 min; 100% = 57 uM dopamine signal | hit rate 0.084% among 360,000 | P14416; in the data active = activation above about 40%; inconclusive = between about 15% and that limit
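Agonist mode: compounds alone added to overnight-plated D2 PathHunter cells for 90 min at 37 C, with 57 uM final dopamine (EC100) defining full response. Beta-arrestin recruitment detected by chemiluminescent reagent, read after 1 h at ambient temperature.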
D2 antag: D2 dopamine receptor (human) antagonism. inhibition, % at 10 µM. P14416. hit rate 2% among 340,000. HEK293 TREx D2 cells, calcium flux, dopamine EC80; in the data active = inhibition above about 30%; inactive = below that, where a call was filed
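Tetracycline-induced HEK293 TREx cells expressing D2 receptor forced-coupled to calcium signalling, loaded with no-wash calcium dye. Compounds added and calcium flux read 180 s, then dopamine added at EC80 and read a further 180 s.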
D2 PAM-2: D2 dopamine receptor (human) potentiation; P14416; HEK293 T-REx D2, calcium flux, EC20 dopamine potentiation; potentiation, % at 10 µM; hit rate 0.34% among 340,000; AID 485347;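 active = potentiation over 3 SD above the plate norm, cut at about 30% in these data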
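Using a no-wash calcium dye in inducible, force-coupled HEK293 Trex cells expressing D2, we tracked fluorescence each second for 180 s after compound, then for 180 s after EC20 dopamine to detect augmented signalling.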
Numbers stand for hits; i = inactive; ? = inconclusive; nt = no result given. Shown are actives, neighbours in structure and some others; about 2.4% of the full set was active somewhere.

SMILES | D2 PAM-1 | D2 ag-1 | D2 ag-2 | D2 antag | D2 PAM-2
O=C(NCc1cccnc1)c1nn(-c2ccc(Cl)cc2)nc1CO | nt | i | nt | nt | i
O=[N+]([O-])c1ccc(N2CCN(CCO)CC2)cc1NCc1ccco1 | i | i | i | 34 | i
COc1ccc(-c2nnn(CC(=O)c3c[nH]c4ccccc34)n2)cc1OC | i | i | i | i | i
N#CC(C#N)=C1C=C2C=C(N3CCOCC3)CCC2CC1 (stereo unspecified) | i | 132.0 | i | 65.3 | i
CCN1CCN(c2oc(-c3ccc(COc4ccc(C)cc4)o3)nc2C#N)CC1 | nt | i | nt | nt | i
CN1CCN(C(c2ccccc2)c2ccc(Cl)cc2)CC1 (stereo unspecified) | i | nt | i | nt | nt
O=C(Nc1ccc2oc(-c3cc(Br)ccc3Cl)nc2c1)c1cc2ccccc2o1 | nt | i | nt | nt | i
Cc1cnn(C(=O)c2cc(-c3ccccc3)nc3ccccc23)c1 | i | i | i | 55 | i
CCc1ccc(NC(=O)C2CCCN(S(=O)(=O)c3cccc4nsnc34)C2)cc1 (stereo unspecified) | nt | i | nt | nt | i
Cn1c(N)c(C(=O)CSc2nnc(-c3ccccc3F)n2N)c(=O)n(C)c1=O | i | i | i | 33.7 | i
Cc1cc(C)cc(C(=O)Nc2ccc(-c3nc4ncccc4o3)cc2)c1 | nt | i | nt | nt | i
CCOc1ccc2c(c1)c(C(C)=O)c(C)n2-c1ccccc1 | i | 40 | i | i | i
N/C(=N\OC(=O)c1ccccc1F)c1cccc([N+](=O)[O-])c1 | i | i | 66 | i | i
Cc1ccc(CC(=O)Nc2ncc([N+](=O)[O-])s2)cc1 | 67 | i | i | i | i
Cc1nc2ccccc2c(=O)n1/N=C/c1ccccc1O | i | i | i | i | i
CCOC(=O)C(NC(=O)c1ccccc1)(Nc1cc(C)on1)C(F)(F)F (stereo unspecified) | i | i | i | 31.2 | i
COc1ccc(CNC(=O)c2cnc3sc(N4CCCCCC4)nn3c2=O)cc1 | nt | i | nt | nt | i
CN(C)S(=O)(=O)n1cnc([C@H]2c3c(ncn3Cc3ccccc3)C[C@H]3COC(=O)[C@@H]32)c1 | i | i | i | i | i
Cc1cccc(C(=O)NC(=S)N2CCc3ccccc3C2)c1 | i | i | i | i | i
CCOC(=O)c1scc(-c2ccccc2)c1S(=O)(=O)Nc1ccc(N(C)C)cc1 | nt | i | nt | nt | nt
Fc1cccc(CSc2nc(NCCc3ccccc3)c3ccccc3n2)c1 | nt | i | nt | nt | i
COc1ccccc1N1CCN(CC(O)COc2c(OC)cccc2OC)CC1 (stereo unspecified) | i | i | i | 123 | i
O=C(c1ccc(N2C(=O)CCC2=O)cc1)N1CCOCC1 | i | i | i | 53 | i
COc1ccc(C(=O)NNC2=Nc3cccc4cccc2c34)cc1 | i | i | i | 62.6 | i
CC1Cc2ccccc2N1S(=O)(=O)c1nnc(NC(=O)c2cccc(F)c2)s1 (stereo unspecified) | nt | i | nt | nt | i
SMILES | D2 PAM-1 | D2 ag-1 | D2 ag-2 | D2 antag | D2 PAM-2
CCC(=O)N1c2ccc(S(=O)(=O)CCC(=O)NCc3ccc(OC)cc3)cc2CC1C (stereo unspecified) | nt | i | nt | nt | i
COc1ccc(C(CCN2CCN(c3ccccc3)CC2)c2c(O)cc(OC)cc2OC)cc1 (stereo unspecified) | i | i | i | 80 | i
COc1ccccc1N1CCN(CC(O)COc2ccc(C)cc2C)CC1 (stereo unspecified) | i | i | i | 76 | i
CCOc1ccc(N(C)C(CNS(=O)(=O)c2ccccc2)c2ccccc2)cc1 (stereo unspecified) | nt | i | nt | nt | i
O=C(CC1Nc2ccccc2NC1=O)NC1CCCCC1 (stereo unspecified) | i | i | i | i | i
COc1cc(C(=O)Nc2c(C(=O)O)[nH]c3ccc(C)cc23)cc(OC)c1OC | i | i | i | 34.3 | i
O=C(CC1NCCNC1=O)Nc1ccccc1F (stereo unspecified) | nt | nt | nt | nt | i
CSc1ccc(/C=C/C(=O)OCC(=O)c2ccc[nH]2)cc1 | i | i | i | 50 | i
COc1ccc(CCNC(=O)c2[nH]c(C)c(C(C)=O)c2C)cc1OC | i | i | i | 38 | i
COc1ccc(C2C(=O)N(C3CCC(C)CC3)CC(=O)N2CCc2ccccc2)cc1OC (stereo unspecified) | nt | i | nt | nt | i
COCCOC(=O)c1c(C)oc2ccc(OCc3ccccc3)cc12 | i | i | i | 64 | i
Cc1nc(-c2ccc(Cl)cc2)sc1C1(C)CC(c2cccc(F)c2)=NO1 (stereo unspecified) | i | i | i | 30.5 | i
O=C(CCN1CCc2ccccc2C1)Nc1ccc2c(c1)OCO2 | i | i | i | 58.5 | i
Cn1c(Cn2nnc3ccccc32)nnc1SCC(N)=O | i | i | i | i | 34
COc1ccc(C(C(=O)NC2CCCC2)N(C(=O)c2ccoc2C)c2ccc(C)cc2)cc1 (stereo unspecified) | i | i | i | 50.1 | i
CCC(=O)N1CCCc2cc(S(=O)(=O)N3CCC(C(=O)Nc4ccccc4CC)CC3)ccc21 | nt | i | nt | nt | i
CCN(Cc1ccccc1)S(=O)(=O)c1ccc2c(c1)CC(C)N2C(=O)C1CCC1 (stereo unspecified) | nt | i | nt | nt | i
Nc1ccc(C(=O)N/N=C\C=C\c2cccc([N+](=O)[O-])c2)cc1 | i | i | i | 48 | i
CCn1cc2nc(SCC(=O)Nc3ccc(C)cc3)n(Cc3ccc(C)cc3)c(=O)c2n1 | nt | i | nt | nt | i
CCOC(=O)c1cc(-c2ccccc2)n(CCCC(=O)Nc2cc(C)ccc2OC)c1C | nt | nt | nt | nt | i
O=C(NN=C1CCCC1)c1cc(-c2ccccc2)n[nH]1 | i | nt | i | nt | i
CCOC(=O)c1c(C)n(-c2ccc(C)cc2)c2ccc(O)c(CN(C)C)c12 | i | i | i | 40 | i
COc1ccc(NS(=O)(=O)c2ccc(N/N=C(\C)c3ccncc3)c([N+](=O)[O-])c2)cc1 | i | i | i | 79 | i
Cc1ccc2nc(SCC(=O)N3c4ccccc4CC3C)c(C)cc2c1 (stereo unspecified) | i | i | i | i | 32
Cc1ccc(C(=O)NCC(c2ccco2)N2CCCCC2)s1 (stereo unspecified) | i | i | i | 36 | i
SMILES | D2 PAM-1 | D2 ag-1 | D2 ag-2 | D2 antag | D2 PAM-2
Cc1cc(C(=O)CSc2nnc(N)s2)c(C)n1CCc1ccc(Cl)cc1 | i | i | i | i | i
COc1ccc(C(CNC(=O)C(C)Oc2ccc(Br)cc2)N2CCCC2)cc1 (stereo unspecified) | i | i | i | 41 | i
CN(C)c1nc2n(c(=O)n1)C(C#N)CS2 (stereo unspecified) | i | i | i | 33 | i
COc1ccc(/C=C/C(=O)Nc2cc(C(F)(F)F)ccc2Cl)cc1 | i | i | i | 32 | i
O=C(c1cc2c(s1)CCCC2)N1CCN(Cc2ccc3c(c2)OCO3)CC1 | i | i | i | 74.7 | i
COc1ccc(S(=O)(=O)NCCc2sc(-c3cccnc3)nc2C)cc1 | nt | i | nt | nt | i
Cc1ccc(OCC(O)CN2CCN(c3ccc(C)cc3)CC2)cc1 (stereo unspecified) | i | i | i | 53 | i
